# Test results from article PMC8384837, “Expanding the binding specificity for RNA recognition by a PUF domain”.
# Key:
# Test in all cases: yeast three-hybrid, YBZ-1, SC-Leu-His + 0.5 mM 3-AT, 4 days
# Conditions in all cases: tags: N-Gal4 AD-HA kept; label: inside an RPR1-promoter hybrid RNA with tandem MS2 sites; ssRNA
# [1] = target: PUM1 PUF domain R8-TFN (Homo sapiens, UniProt Q14671 828-1176, N1122T;Y1123F;Q1126N)
# Outline: (§1)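 Sequencing with Illumina followed PCR amplification of the repeat regions from transformants grown four days on SC-Leu (input) or SC-Leu-His + 0.5 mM 3-AT (selection). The transformants were strain YBZ-1 with a LexA–MS2 coat fusion and a HIS3 reporter, carrying Pumilio-1 PUF domain libraries and matching RNA elements. The interaction score is the log change in variant frequency from input to selection, computed in log2 with a pseudocount of 1 for absent variants.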
# [2] = target: PUM1 PUF domain R8-QWG (Homo sapiens, UniProt Q14671 828-1176, N1122Q;Y1123W;Q1126G)
# Outline: as §1
# [3] = target: PUM1 PUF domain R5-FQR (Homo sapiens, UniProt Q14671 828-1176, C1007F;R1008Q;Q1011R)
# Outline: as §1
# [4] = target: PUM1 PUF domain R5-KHA (Homo sapiens, UniProt Q14671 828-1176, C1007K;R1008H;Q1011A)
# Outline: as §1
# [5] = target: PUM1 PUF domain R4-DWL (Homo sapiens, UniProt Q14671 828-1176, N971D;H972W;Q975L)
# Outline: as §1
# [6] = target: PUM1 PUF domain R3-LWQ (Homo sapiens, UniProt Q14671 828-1176, C935L;R936W)
# Outline: as §1
# [7] = target: T1, PUM1 PUF domain R6-NRG (Homo sapiens, UniProt Q14671 828-1176, Y1044R;Q1047G)
# T1 sequence: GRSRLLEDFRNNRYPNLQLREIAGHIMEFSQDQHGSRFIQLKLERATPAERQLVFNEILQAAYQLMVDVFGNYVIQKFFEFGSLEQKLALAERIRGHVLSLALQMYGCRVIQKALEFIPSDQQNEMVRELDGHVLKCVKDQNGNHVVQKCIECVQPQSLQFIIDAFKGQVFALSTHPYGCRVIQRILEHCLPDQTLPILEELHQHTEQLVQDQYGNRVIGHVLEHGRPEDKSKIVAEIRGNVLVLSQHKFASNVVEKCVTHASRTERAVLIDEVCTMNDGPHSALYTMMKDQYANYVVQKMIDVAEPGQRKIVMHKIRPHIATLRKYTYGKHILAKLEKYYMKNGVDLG
# Outline: as §1
# [8] = target: PUM1 PUF domain R2-GWY (Homo sapiens, UniProt Q14671 828-1176, N899G;Y900W;Q903Y)
# Outline: as §1
# [9] = target: PUM1 PUF domain R4-MLC (Homo sapiens, UniProt Q14671 828-1176, N971M;H972L;Q975C)
# Outline: as §1
# [10] = target: PUM1 PUF domain R7-LFR (Homo sapiens, UniProt Q14671 828-1176, S1079L;N1080F;E1083R)
# Outline: as §1
sequence,measurement,setting,value
GGCUAGAACUAGUGGAUCCCCCGGCGCCCGGCGGCUCGAGCCCGGGUAAGCGUAAAUAGUCUGCAUGCCGCCGGGCGCCAUGCCUGCAGGUCGACUCUAGAAAACAUG,binding signal,[1],2.95 log2 enrichment (interaction score)
same,binding signal,[2],2.14 log2 enrichment (interaction score)
GGCUAGAACUAGUGGAUCCCCCGGCGCCCGGCGGCUCGAGCCCGGGUAAGUGUCAAUAGUCUGCAUGCCGCCGGGCGCCAUGCCUGCAGGUCGACUCUAGAAAACAUG,binding signal,[3],2.5 log2 enrichment (interaction score)
same,binding signal,[4],6.11 log2 enrichment (interaction score)
GGCUAGAACUAGUGGAUCCCCCGGCGCCCGGCGGCUCGAGCCCGGGUAAGUGUACAUAGUCUGCAUGCCGCCGGGCGCCAUGCCUGCAGGUCGACUCUAGAAAACAUG,binding signal,[5],4.62 log2 enrichment (interaction score)
GGCUAGAACUAGUGGAUCCCCCGGCGCCCGGCGGCUCGAGCCCGGGUAAGUGUAUAUAGUCUGCAUGCCGCCGGGCGCCAUGCCUGCAGGUCGACUCUAGAAAACAUG,binding signal,[5],5.76 log2 enrichment (interaction score)
GGCUAGAACUAGUGGAUCCCCCGGCGCCCGGCGGCUCGAGCCCGGGUAAGUGUAAUUAGUCUGCAUGCCGCCGGGCGCCAUGCCUGCAGGUCGACUCUAGAAAACAUG,binding signal,[6],4.13 log2 enrichment (interaction score)
GGCUAGAACUAGUGGAUCCCCCGGCGCCCGGCGGCUCGAGCCCGGGUAAGUGUAAAUAGUCUGCAUGCCGCCGGGCGCCAUGCCUGCAGGUCGACUCUAGAAAACAUG,binding signal,[7],3.99 log2 enrichment (interaction score)
same,binding signal,[5],6.99 log2 enrichment (interaction score)
same,binding signal,[8],1.07 log2 enrichment (interaction score)
same,binding signal,[9],2.59 log2 enrichment (interaction score)
same,binding signal,[2],2.95 log2 enrichment (interaction score)
same,binding signal,[4],3.94 log2 enrichment (interaction score)
GGCUAGAACUAGUGGAUCCCCCGGCGCCCGGCGGCUCGAGCCCGGGUAAGUGUUAAUAGUCUGCAUGCCGCCGGGCGCCAUGCCUGCAGGUCGACUCUAGAAAACAUG,binding signal,[3],3.58 log2 enrichment (interaction score)
GGCUAGAACUAGUGGAUCCCCCGGCGCCCGGCGGCUCGAGCCCGGGUAAGUGUAAGUAGUCUGCAUGCCGCCGGGCGCCAUGCCUGCAGGUCGACUCUAGAAAACAUG,binding signal,[6],5.4 log2 enrichment (interaction score)
GGCUAGAACUAGUGGAUCCCCCGGCGCCCGGCGGCUCGAGCCCGGGUAAGUUUAAAUAGUCUGCAUGCCGCCGGGCGCCAUGCCUGCAGGUCGACUCUAGAAAACAUG,binding signal,[10],5.84 log2 enrichment (interaction score)
GGCUAGAACUAGUGGAUCCCCCGGCGCCCGGCGGCUCGAGCCCGGGUAAGUGUAAAAAGUCUGCAUGCCGCCGGGCGCCAUGCCUGCAGGUCGACUCUAGAAAACAUG,binding signal,[8],3.42 log2 enrichment (interaction score)
GGCUAGAACUAGUGGAUCCCCCGGCGCCCGGCGGCUCGAGCCCGGGUAAGUCUAAAUAGUCUGCAUGCCGCCGGGCGCCAUGCCUGCAGGUCGACUCUAGAAAACAUG,binding signal,[10],4.97 log2 enrichment (interaction score)
